Results as given in PubChem BioAssay (Tox21).
A number with no mark means an inactive call. Records with an inconclusive call do not appear. A call without a number means that no potency is given here. The source made the active and inactive calls. Unless noted, calls come from the whole dose curve.

Columns and labels:
[1] = Nuclear factor erythroid 2-related factor 2/antioxidant responsive element (Nrf2/ARE) small molecule agonists: qHTS cell viability counter screen in human keratinocytes (AID 1919968; active = well fitted curve in the direction sought with a large enough effect in the repeat runs; an effect the other way counts as inactive or inconclusive; note: nearly all actives have a fitted effect of over 55% in size)
In short: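 KeratinoSens cells (HaCaT keratinocytes stably carrying an ARE-luciferase reporter) were seeded at 1,500 cells/well and rested 5 h at 37 C/5% CO2. They were then exposed to compounds in DMSO for 23 h. Viability was read by CellTiter-Fluor fluorescence after 1 h.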

[2] = Nuclear factor erythroid 2-related factor 2/antioxidant responsive element (Nrf2/ARE) small molecule agonists: luciferase reporter gene qHTS assay in human keratinocytes (AID 1919969); note: nearly all actives have a fitted effect of over 35% in size
[3] = target: Gonadotropin-releasing hormone receptor (Homo sapiens) (UniProt P30968); experiment: Human gonadotropin-releasing hormone receptor (GnRHR) small molecule agonists, calcium flux assay in GnRHR-HEK293 cells (AID 1920063); note: nearly all actives have a fitted effect of over 35% in size
Sequence of Gonadotropin-releasing hormone receptor (Homo sapiens) (P30968 whole entry, looked up): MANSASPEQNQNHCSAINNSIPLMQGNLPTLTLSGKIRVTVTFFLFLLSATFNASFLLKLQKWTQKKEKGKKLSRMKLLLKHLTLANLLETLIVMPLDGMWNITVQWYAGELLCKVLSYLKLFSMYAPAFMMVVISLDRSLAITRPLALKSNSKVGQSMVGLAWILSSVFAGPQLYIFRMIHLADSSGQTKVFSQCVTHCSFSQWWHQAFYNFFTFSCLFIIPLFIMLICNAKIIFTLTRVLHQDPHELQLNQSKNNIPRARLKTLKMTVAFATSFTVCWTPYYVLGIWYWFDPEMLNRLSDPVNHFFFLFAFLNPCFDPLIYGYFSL
In short: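 HEK293 cells stably expressing human GnRHR were plated 18 h at 37 °C, loaded with calcium dye 1 h at 37 °C, then given compound in agonist mode; fluorescence (Ex/Em 480/540) read kinetically for 3 min at 1 s intervals.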

[4] = target: KiSS-1 receptor (Homo sapiens) (UniProt Q969F8); experiment: Human kisspeptin (KISS1R) small molecule agonists, calcium flux assay in KISS1R-HEK293 cells (AID 1920064; active = well fitted curve in the direction sought with a large enough effect in the repeat runs; an effect the other way counts as inactive or inconclusive)
Sequence of KiSS-1 receptor (Homo sapiens) (Q969F8 whole entry, looked up): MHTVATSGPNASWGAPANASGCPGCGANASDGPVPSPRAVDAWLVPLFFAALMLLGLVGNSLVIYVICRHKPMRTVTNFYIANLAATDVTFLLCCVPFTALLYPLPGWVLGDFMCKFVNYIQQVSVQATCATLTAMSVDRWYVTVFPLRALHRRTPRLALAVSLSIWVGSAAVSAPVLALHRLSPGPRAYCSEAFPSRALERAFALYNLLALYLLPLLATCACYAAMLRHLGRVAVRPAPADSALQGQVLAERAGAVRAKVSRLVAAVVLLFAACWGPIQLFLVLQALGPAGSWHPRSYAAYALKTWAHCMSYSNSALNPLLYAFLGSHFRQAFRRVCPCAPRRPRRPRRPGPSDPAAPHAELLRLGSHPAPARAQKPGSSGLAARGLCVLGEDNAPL
In short: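 HEK293 cells stably expressing human KISS1R were plated 18 h at 37 °C, loaded with calcium dye for 1 h at 37 °C, then given compound by pin tool. Fluorescence (Ex/Em 480/540) was read kinetically for 3 min.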

[5] = G protein-coupled receptor (GPCR) small molecule agonists, calcium flux assay: HEK293 wild type cell line counter screen (AID 1920065)
In short: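 Cells were plated and cultured 18 h at 37 C/5% CO2, then loaded with calcium dye for 1 h at 37 C. Compounds in DMSO were pin-transferred in agonist mode, and fluorescence (Ex/Em 480/540) was read kinetically for 3 min at 1 s intervals.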

[6] = p53 small molecule agonists, cell-based qHTS assay with rat liver microsomes: qHTS cell viability counter screen (AID 1963580); note: nearly all actives have a fitted effect of over 45% in size
In short: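 p53RE-bla HCT-116 cells were exposed 16 h at 37 C to compounds with rat liver microsomes (0.5 mg/mL) and NADPH (0.5 mg/mL). Viability was measured in the same wells as ATP content by CellTiter-Glo luminescence.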

[7] = p53 small molecule agonists, cell-based qHTS assay: qHTS cell viability counter screen (AID 1963581); note: nearly all actives have a fitted effect of over 45% in size
In short: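 p53RE-bla HCT-116 cells were exposed to compounds for 16 h at 37 C; after the beta-lactamase FRET read in the same wells, CellTiter-Glo was added and luminescence (intracellular ATP) read after 30 min at room temperature.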

[8] = target: 5-hydroxytryptamine receptor 2A (Homo sapiens) (UniProt P28223); experiment: 5-hydroxytryptamine receptor 2A (HTR2A) small molecule antagonists, cell-based qHTS assay (AID 1963586); note: nearly all actives have a fitted effect of over 45% in size; note: potency is the fitted concentration of half-maximal effect
Sequence of 5-hydroxytryptamine receptor 2A (Homo sapiens) (P28223 whole entry, looked up): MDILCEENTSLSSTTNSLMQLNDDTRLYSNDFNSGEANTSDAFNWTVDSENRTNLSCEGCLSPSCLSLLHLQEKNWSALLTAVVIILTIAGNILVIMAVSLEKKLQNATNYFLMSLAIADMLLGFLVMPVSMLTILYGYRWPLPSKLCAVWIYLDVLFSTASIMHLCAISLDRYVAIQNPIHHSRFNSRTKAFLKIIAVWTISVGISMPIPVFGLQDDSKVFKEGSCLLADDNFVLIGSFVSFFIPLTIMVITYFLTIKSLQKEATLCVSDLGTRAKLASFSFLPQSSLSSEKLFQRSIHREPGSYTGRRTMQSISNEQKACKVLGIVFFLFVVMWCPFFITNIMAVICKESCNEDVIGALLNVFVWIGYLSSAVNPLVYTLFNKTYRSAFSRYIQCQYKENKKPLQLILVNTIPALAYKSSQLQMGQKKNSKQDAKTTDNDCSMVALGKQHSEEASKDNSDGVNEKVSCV
In short: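 Antagonist-mode intracellular calcium assay: DOI (4 nM) added after 5 min compound pre-incubation at room temperature to dye-loaded HTR2A-CHO cells. Fluorescence followed for 3 min, sampled every second.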

[9] = target: 5-hydroxytryptamine receptor 2A (Homo sapiens) (UniProt P28223); experiment: 5-hydroxytryptamine receptor 2A (HTR2A) small molecule agonists, cell-based qHTS assay (AID 1963587); note: nearly all actives have a fitted effect of over 30% in size
In short: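 CHO cells stably expressing human HTR2A, plated 18 h, loaded with calcium dye 1 h at 37 C. Agonist mode: compounds added and intracellular calcium fluorescence recorded kinetically for 2 min at 1 sec intervals.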

[10] = target: Muscarinic acetylcholine receptor M1 (Homo sapiens) (UniProt P11229); experiment: Cholinergic receptor muscarinic 1 (CHRM1) small molecule antagonists, cell-based qHTS assay (AID 1963588); note: nearly all actives have a fitted effect of over 40% in size; note: potency is the fitted concentration of half-maximal effect
Sequence of Muscarinic acetylcholine receptor M1 (Homo sapiens) (P11229 whole entry, looked up): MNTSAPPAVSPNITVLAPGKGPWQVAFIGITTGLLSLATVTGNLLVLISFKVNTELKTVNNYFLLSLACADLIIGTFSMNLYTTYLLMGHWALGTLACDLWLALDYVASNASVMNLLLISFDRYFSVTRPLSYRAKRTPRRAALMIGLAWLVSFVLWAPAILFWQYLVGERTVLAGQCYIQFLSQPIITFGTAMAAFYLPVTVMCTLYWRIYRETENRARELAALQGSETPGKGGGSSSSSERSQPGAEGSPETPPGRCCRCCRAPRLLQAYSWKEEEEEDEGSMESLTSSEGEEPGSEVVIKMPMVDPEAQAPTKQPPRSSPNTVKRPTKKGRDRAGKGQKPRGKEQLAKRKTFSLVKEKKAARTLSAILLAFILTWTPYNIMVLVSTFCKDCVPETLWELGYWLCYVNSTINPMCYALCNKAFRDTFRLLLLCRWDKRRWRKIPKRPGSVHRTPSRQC
In short: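 CHRM1-CHO calcium-flux assay, antagonist mode. Cells were seeded 18 h, dye-loaded 1 h at 37 C and given compound for 5 min at RT, then acetylcholine was added at 50nM. FDSS fluorescence was read 3 min; 15 concentrations, three runs.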

[11] = target: Muscarinic acetylcholine receptor M1 (Homo sapiens) (UniProt P11229); experiment: Cholinergic receptor muscarinic 1 (CHRM1) small molecule agonists, cell-based qHTS assay (AID 1963589); note: nearly all actives have a fitted effect of over 35% in size
In short: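 CHO cells stably expressing human CHRM1, seeded 18 h at 37 C/5% CO2, dye-loaded 1 h at 37 C, then given compound in agonist mode; intracellular calcium fluorescence read kinetically at 1 s intervals. Fifteen concentrations, three independent runs.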

[12] = target: Beta-2 adrenergic receptor (Homo sapiens) (UniProt P07550); experiment: Adrenergic beta2 receptor (ADRB2) small molecule antagonists, cell-based qHTS assay (AID 1963592); note: series mostly up to about 92 µM; nearly all actives have a fitted effect of over 50% in size
Sequence of Beta-2 adrenergic receptor (Homo sapiens) (P07550 whole entry, looked up): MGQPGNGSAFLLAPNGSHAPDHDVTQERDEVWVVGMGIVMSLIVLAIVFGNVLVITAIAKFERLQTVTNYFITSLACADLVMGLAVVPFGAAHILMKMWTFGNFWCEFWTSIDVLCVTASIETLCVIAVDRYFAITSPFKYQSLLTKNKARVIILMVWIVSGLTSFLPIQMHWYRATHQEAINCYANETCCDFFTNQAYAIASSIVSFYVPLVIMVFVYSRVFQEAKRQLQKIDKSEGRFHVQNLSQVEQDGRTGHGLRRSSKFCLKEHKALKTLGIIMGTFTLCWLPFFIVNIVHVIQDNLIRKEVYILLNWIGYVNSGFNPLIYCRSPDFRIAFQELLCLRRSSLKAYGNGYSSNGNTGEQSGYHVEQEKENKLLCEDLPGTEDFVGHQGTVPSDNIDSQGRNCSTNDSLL
In short: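 Cells (CHO, stable ADRB2 overexpression) incubated 18-20hr at 37C; compounds added from DMSO; agonist mix (1nM isoproterenol, 100uM IBMX, 25uM Ro-20-1724) added; 0.5hr RT; d2-cAMP and anti-cAMP-cryptate added; 1hr RT; 665/615 nm read.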

[13] = target: D(2) dopamine receptor (Homo sapiens) (UniProt P14416); experiment: Dopamine D2 receptor (DRD2) small molecule agonists, cell-based qHTS assay (AID 1963594); note: nearly all actives have a fitted effect of over 35% in size
Sequence of D(2) dopamine receptor (Homo sapiens) (P14416 whole entry, looked up): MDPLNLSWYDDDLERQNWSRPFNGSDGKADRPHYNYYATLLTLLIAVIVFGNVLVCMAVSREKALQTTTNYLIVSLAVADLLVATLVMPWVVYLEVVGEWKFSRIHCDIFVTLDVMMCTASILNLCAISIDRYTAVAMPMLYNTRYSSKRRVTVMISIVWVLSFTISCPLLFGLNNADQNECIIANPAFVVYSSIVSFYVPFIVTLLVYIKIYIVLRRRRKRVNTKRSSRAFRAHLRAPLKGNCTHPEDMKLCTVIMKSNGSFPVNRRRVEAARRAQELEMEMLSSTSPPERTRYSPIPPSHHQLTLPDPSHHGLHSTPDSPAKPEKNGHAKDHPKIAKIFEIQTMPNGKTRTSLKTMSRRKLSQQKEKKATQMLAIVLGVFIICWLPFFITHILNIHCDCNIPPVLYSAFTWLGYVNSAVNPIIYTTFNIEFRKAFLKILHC
In short: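 HEK293 cells stably expressing human DRD2, pre-treated with PDE inhibitor Ro20-1724 (0.1 mM final) and compound 10 min at room temperature, then stimulated with NKH477 (200nM […]) for 30 min. cAMP read by HTRF (665/620 nm).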

[14] = target: D(2) dopamine receptor (Homo sapiens) (UniProt P14416); experiment: Dopamine D2 receptor (DRD2) small molecule antagonists, cell-based qHTS assay (AID 1963595; active = well fitted inhibition curve with a large enough effect in the signal ratio in the repeat runs, with a control signal flat; the % refers to the signal ratio)
In short: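 HTRF cAMP read-out at 665 and 620 nm emission (340 nm excitation). Antagonist mode: compounds were tested against 12 nM quinpirole in DRD2-HEK293 cells, with 200 nM NKH477 raising cAMP and 0.1 mM Ro20-1724 blocking its breakdown.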

[15] = cAMP Responsive Elements (CRE) small molecule agonists, cell-based qHTS assay (AID 1963590)
In short: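 CRE-bla HEK 293T cells in DMEM with 10% dialyzed FBS, NEAA, pyruvate and 25 mM HEPES were plated 18 h at 37 C/5% CO2, then exposed to compounds in DMSO for 3 h before LiveBLAzer B/G FRET substrate addition.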

[16] = cAMP Responsive Elements (CRE) small molecule antagonists, cell-based qHTS assay (AID 1963591; active = well fitted inhibition curve with a large enough effect in the signal ratio in the repeat runs, not every such curve was filed as active; the % refers to the signal ratio)
In short: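 CRE-bla HEK293T cells were plated 18 h at 37 °C/5% CO2, pinned with compound in DMSO, then stimulated with NKH477 at 0.25 uM final for 3 h. LiveBLAzer B/G FRET substrate was added and plates incubated 2 h at room temperature.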

[17] = target: Beta-2 adrenergic receptor (Homo sapiens) (UniProt P07550); experiment: Adrenergic beta2 receptor (ADRB2) small molecule agonists, cell-based qHTS assay (AID 1963593);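 note: CHO cells stably overexpressing human ADRB2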
In short: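 CHO cells stably over-expressing ADRB2 were plated overnight at 37C, then dosed with compounds plus a stimulation mix containing 100uM IBMX and 25uM Ro-20-1724 for 0.5hr at room temperature. cAMP was measured by HTRF competition, 1hr.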

In the case of `COC=O`, the activity change, negative = cytotoxicity [1] was -1.85% [at 8.39 µM], the activity, positive = activation [2] was -9.06% [at 8.39 µM] and the activity change [3] was -1.66% [at 5.22 µM, active compounds read high]. For the same compound, the activation [4] was -0.791% [at 6.97 µM], the activation [5] was 2.54% [at 5.23 µM] and the activity change, negative = cytotoxicity [6] was 1.32% [at 5.99 µM]. The activity change, negative = cytotoxicity [7] was -1.7% [at 5.99 µM], the Potency [8] was 3.09 µM (active) and the activation [9] was -0.022% [at 7.02 µM]. The activity, negative = inhibition [10] was 1.52% [at 5.58 µM], the activation [11] was -0.541% [at 6.97 µM] and the activity change, negative = inhibition [12] was 14.4% [at 8.39 µM]. It also gave an activation [13] of -14.1% [at 8.39 µM] and an activity change, negative = inhibition [14] of -12.2% [at 8.38 µM].
For `CCCCNc1ccc(C(=O)OCCN(CC)CC)cc1`, the Potency [1] was “inactive”, the Potency [2] was “inactive” and the Potency [3] was “inactive”. For the same compound, the Potency [4] was “inactive”, the Potency [5] was “inactive” and the Potency [6] was “inactive”. For the same compound, the Potency [8] was “inactive”, the Potency [9] was “inactive” and the Potency [10] was 3.26 µM (active). The Potency [11] was “inactive”, the Potency [15] was “inactive” and the Potency [16] was “inactive”. The Potency [12] was “inactive”, the Potency [17] was “inactive” and the Potency [14] was “inactive”.
For `O=Cc1ccccc1Cl`, the Potency [1] was “inactive”, the Potency [2] was “inactive” and the Potency [3] was “inactive”. The Potency [4] was “inactive”, the Potency [5] was “inactive” and the Potency [6] was “inactive”. For the same compound, the Potency [7] was “inactive”, the Potency [8] was “inactive” and the Potency [9] was “inactive”. The Potency [10] was “inactive”, the Potency [11] was “inactive” and the Potency [15] was “inactive”. For the same compound, the Potency [16] was “inactive”, the Potency [12] was “inactive” and the Potency [17] was “inactive”. The Potency [13] was “inactive” and the Potency [14] was “inactive”.
In the case of `O=C(c1ccccc1)C1CCC1`, the Potency [1] was “inactive”, the Potency [2] was “inactive” and the Potency [3] was “inactive”. The Potency [4] was “inactive”, the Potency [5] was “inactive” and the Potency [6] was “inactive”. For the same compound, the Potency [7] was “inactive”, the Potency [8] was “inactive” and the Potency [9] was “inactive”. For the same compound, the Potency [10] was “inactive”, the Potency [11] was “inactive” and the Potency [15] was “inactive”. The Potency [16] was “inactive”, the Potency [12] was “inactive” and the Potency [17] was “inactive”. The Potency [13] was “inactive” and the Potency [14] was “inactive”.
In the case of `CC(O)CC(C)O` (stereo not given), the Potency [1] was “inactive”, the Potency [2] was “inactive” and the Potency [3] was “inactive”. The Potency [4] was “inactive”, the Potency [5] was “inactive” and the Potency [6] was “inactive”. The Potency [7] was “inactive”, the Potency [9] was “inactive” and the Potency [10] was “inactive”. The Potency [11] was “inactive”, the Potency [15] was “inactive” and the Potency [16] was “inactive”. The Potency [12] was “inactive”, the Potency [17] was “inactive” and the Potency [13] was “inactive”. For the same compound, the Potency [14] was “inactive”.
For `CC(N)=O`, the Potency [1] was “inactive”, the Potency [2] was “inactive” and the Potency [3] was “inactive”. For the same compound, the Potency [4] was “inactive”, the Potency [5] was “inactive” and the Potency [6] was “inactive”. The Potency [7] was “inactive”, the Potency [8] was “inactive” and the Potency [9] was “inactive”. For the same compound, the Potency [10] was “inactive”, the Potency [11] was “inactive” and the Potency [15] was “inactive”. For the same compound, the Potency [16] was “inactive”, the Potency [13] was “inactive” and the Potency [14] was “inactive”.
In the case of `Nc1c[n+](N2CCOCC2)no1`, the Potency [1] was “inactive”, the Potency [2] was “inactive” and the Potency [3] was “inactive”. For the same compound, the Potency [4] was “inactive”, the Potency [5] was “inactive” and the Potency [6] was “inactive”. For the same compound, the Potency [7] was “inactive”, the Potency [8] was “inactive” and the Potency [9] was “inactive”. For the same compound, the Potency [10] was “inactive”, the Potency [15] was “inactive” and the Potency [16] was “inactive”. For the same compound, the Potency [12] was “inactive”, the Potency [17] was “inactive” and the Potency [13] was “inactive”. The Potency [14] was “inactive”.
